In all, about 1,400 compounds went through this assay and about 1,000 (71%) were called active. Inconclusive results (about 12%) are left out. Calls follow the shape of the dose curve; as a rule, active = well fitted inhibition curve with a large enough effect; inconclusive = small, poorly fitted or top-dose-only effect; inactive = no such curve, though single readings can be large or run the other way. So high a share suggests a set chosen from earlier hits. Only a sample is shown.
Assay: Nrf2 qHTS screen for inhibitors: Nrf2 A549 ARE-Fluc Confirmation Assay for Hit Validation; also: nearly all actives have a fitted effect of over 65% in size
Conditions: A549 ARE-firefly luciferase reporter, luminescence
Excerpt: Nrf2 is a transcription factor that maintains cellular redox homoestasis and protects cells from xenobiotics. Nrf2 binds to the antioxidant response element (ARE) to induce gene expression of a broad spectrum of genes that encode for antioxidants. […] Finding a small molecule that act as an inhibitor of Nrf2 function would represent a novel therapeutic target that could lead to improvement in survival of patients undergoing chemo- and/or radio- therapy.
In collaboration with the Biswal laboratory, a cell based, luminescence assay (BugLite) was developed to detect the Nrf2 activity using the A549 ARE_Fluc cells (AID 493153). This assay was coupled with a fluorescence based (CellTiter Fluor) cytotoxicity assay to identify and exclude toxic compounds. This coupled assay was used to evaluate selected compounds for hit validation. The data herein is the result of the BugLite assay where decrease in luminescence signal = inhibition of Nrf2 activation. Inhibition is the desired outcome for this assay.
NIH Chemical Genomics Center [NCGC]
NIH Molecular Libraries Probe Centers Network [MLPCN]
Assay Submitter (PI): Shyam Biswal, Johns Hopkins University
[1] Shibata T., et al., Genetic alteration of Keap1 confers constitutive Nrf2 activation and resistance to chemotherapy in gallbladder cancer. Gastroenterology, 2008.
[2] Sjoblom T., et al., The consensus coding sequences of human breast and colorectal cancers. Science, 2006.
Five uL of cell suspension was dispensed into 1536-well white TC-treated plate using the Kalypsys dispenser to achieve a density of 5000 cells/well in all columns except column 1. The plates were incubated at 37deg C at 5% CO2 for 2 hours before 23 nL of compounds were added with the Kalypsys pin tool equipped with a 1,536-pin array. The control compounds Budesonide and Staurosporine were added at a concentration of 2mM. Budesonide was also added as a 1:10 titration, starting at 200uM, to achieve the dose-response control signal. The plates were incubated for 18-24 hour at 37deg C, 5% CO2 followed by a 5ul addition of 5% FBS OPTI-MEM growing media in column 1 as negative control. One microliter of 5x CellTiter Fluor (Promega) was added to each well and the assay plates were incubated at 37deg C, 5% CO2 for 30 minutes. The fluorescence signal was read using the PerkinElmer ViewLux plate reader (Ex = 405 nm /Em = 525 nm) for a 3 second exposure. After the signal was taken, 3 uL of 3x BugLite was dispensed into all wells. The plates were then incubated at room temperature for 15 minutes. A second ViewLux read (40 sec exposure) was performed to detect the luminescence signal. Cytotoxicity was assessed through the first fluorescent read while biochemical activity against Nrf2 was measured in the luminescent read. The data was normalized to the positive and negative controls.
Potency is read from the fitted curve at half-maximal effect.

Compound	Potency
c1ccc2c(c1)[I+]c1ccccc1-2	206 nM (active)
CC[C@H]1CN2CCc3cc(OC)c(OC)cc3[C@@H]2C[C@@H]1C[C@H]1NCCc2cc(OC)c(OC)cc21	146 nM (active)
C[C@]12CC[C@H](O)C[C@H]1CC[C@@H]1C2CC[C@]2(C)[C@@H](C3=CC(=O)OC3)[C@@H](O)C[C@]12O (stereo not given in full)	1640 nM (active)
COC1C(O)C(C)OC(OC2CCC3(C=O)C(CCC4C3CCC3(C)C(C5=CC(=O)OC5)CCC43O)C2)C1O (stereo not given)	11.6 nM (active)
CCC(C)(O)C(=O)OC1C(=O)OC2CC3C(C)=CC(=O)C(O)C3(C)C3C4(O)OCC23C1C(C)C4O (stereo not given)	580 nM (active)
